# From PubChem BioAssay
# DAX1 inh-1 = inhibitors of human orphan nuclear receptor DAX1 (NR0B1) | P51843 | HEK293 Gal4-DAX1 luciferase reporter, luminescence | inhibition, % at 6.75 µM | hit rate 0.99% among 340,000;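 active = inhibition above the mean over all tested compounds plus 3 SD, cut at about 4.2% in these data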;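 also: 0% = DAX1-transfected cells with DMSO and 100% = empty-vector control cells with DMSO; inhibition shows as a rise in luminescence from relieved DAX1 repression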
# Target sequence (P51843 207-470 limits assumed): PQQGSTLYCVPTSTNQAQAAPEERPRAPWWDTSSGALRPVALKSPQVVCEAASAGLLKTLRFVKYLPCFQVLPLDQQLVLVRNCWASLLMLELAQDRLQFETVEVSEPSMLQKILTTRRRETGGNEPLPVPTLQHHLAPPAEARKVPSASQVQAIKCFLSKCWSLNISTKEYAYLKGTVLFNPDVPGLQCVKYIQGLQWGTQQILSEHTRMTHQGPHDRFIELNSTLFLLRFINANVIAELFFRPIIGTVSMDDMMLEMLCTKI
# DAX1 inh-2 = DAX1 (NR0B1) inhibition, primary screen; HEK293T StAR-luciferase reporter, SF-1/DAX-1 repression relief; inhibition, % at 6.8 µM; hit rate 1.1% among 370,000;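 active = inhibition above the mean over all tested compounds plus 3 SD, cut at about 3.6% in these data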;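 also: 0% = DAX-1 cells with DMSO and 100% = cells lacking DAX-1 with DMSO; higher inhibition means more luminescence from relief of DAX-1 repression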
# hcDAF-12 act = H. contortus DAF-12 activation, primary screen. AID 652067. HEK293 hcDAF-12 lit1-tk-luc reporter, luminescence; 0% DMSO, 100% Δ7-dafachronic acid. activation, % at 6.8 µM. hit rate 1.4% among 370,000;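 active = activation above the mean of all tested compounds plus 3 SD, cut at about 5.5% in these data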;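 also: 100% = response to 3 µM Δ7-dafachronic acid high control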
# ssDAF12 agonist = activates DAF-12 receptor from parasite S. stercoralis | activation, % at 6.8 µM | hit rate 1% among 370,000 | HEK293 ssDAF-12/GRIP1 lit1-tk-luc reporter, luminescence; % of 3 µM dafachronic acid response;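 active = activation above the mean over all tested compounds plus 3 SD, cut at about 0.9% in these data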;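 also: 0% = DMSO-only wells and 100% = 3 µM delta7-dafachronic acid wells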
# hgDAF-12 ag = hgDAF-12 agonism, primary luciferase screen; HEK293 GAL4-hgDAF12 UAS-luciferase reporter, agonist luminescence; normalized to butyrate control; hit rate 1.8% among 370,000; activation, % at 6.8 µM;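 active = activation above a cutoff set at the mean of all screened compounds plus 3 SD, cut at about 10% in these data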;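 also: 0% = DMSO wells and 100% = sodium butyrate wells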
# Active calls of the source: *; . = no result shown. An excerpt weighted towards active compounds, which were near 4.1% of everything screened.
SMILES,DAX1 inh-1,DAX1 inh-2,hcDAF-12 act,ssDAF12 agonist,hgDAF-12 ag
Cc1ccc(NC(=O)/C=C/c2ccco2)nc1,1.0,6.5*,6.5*,1.6*,8.0
Cc1ccc(Nc2nnc(-c3ccccc3N)o2)cc1C,6.5*,1.3,3.4,-0.7,10.6*
C[C@H]1CCCC(=O)N[C@@H](c2ccccc2)[C@@H](C)CCCC(=O)N[C@H]1c1ccccc1,.,-0.2,-0.3,-1.2,-2.5
COc1ccc(NC(=O)C/C(C)=N/NC(=O)c2cccs2)c([N+](=O)[O-])c1,3.5,2.0,5.0,-0.4,10.7*
Cc1c(C(=O)N2CCN(Cc3cccs3)CC2)oc2ccccc12,0.0,0.4,-0.5,-1.5,-0.6
CC(=O)N1CCCN(C(=O)c2cc(COc3c(F)cccc3F)on2)CC1,0.5,-0.7,0.2,-1.1,0.6
O=C(CC1CCCCC1)NCCCN1CCOCC1,-0.9,0.3,6.1*,-0.7,-1.3
Cc1cc(C(=O)NC2CCCCCC2)c2ccccc2n1,-0.2,0.1,1.8,-0.7,2.6
CC(C)CC(NC(=O)OCc1ccccc1)C(=O)NCC(=O)NCC(=O)OCc1ccccc1 (centres undefined),.,2.0,-1.3,-1.5,-2.2
COc1ccc(-c2cc(=O)oc3cc(O)ccc23)cc1,-0.5,0.1,-1.0,-0.6,3.9
O=C(COC(=O)/C=C/c1ccc(Cl)cc1)NC1CC1,-1.1,0.2,2.5,0.5,2.2
CC(Sc1nncn1C)C(=O)Nc1ccc2ccccc2c1 (centres undefined),4.6*,2.5,1.1,-1.1,1.1
Clc1ccccc1OCc1nnc(-c2ccccc2)o1,0.8,1.0,2.3,-0.9,12.8*
COC(=O)c1sc2ncccc2c1OCc1cccc(Cl)c1,4.2*,-1.6,-2.1,-1.4,3.4
Clc1ccc(-c2nc3ccc(Cl)cn3c2Cc2ccsc2)cc1,.,3.8*,1.1,-0.6,11.1*
O=C(c1cc(-c2cccc(O)c2)on1)N1CCCC1,2.9,1.7,5.5,-0.2,13.1*
COc1ccc(/C=C2\SC(=S)N(CCCC(=O)Nc3ccc(O)cc3)C2=O)cc1,-1.7,-0.1,-5.2,-3.2,-8.1
O=C1C(NC(=O)N2c3ccccc3C=Cc3ccccc32)CCCCN1Cc1cccc(Cl)c1 (centres undefined),.,-1.0,-0.8,-1.4,-2.6
CC(OC(=O)c1ccccn1)C(=O)Nc1ccc2c(c1)OCCO2 (centres undefined),1.1,-2.5,0.1,-1.1,11.1*
C/C(CC(=O)Nc1ccc(Cl)cc1C(F)(F)F)=N\NC(N)=S,.,-0.6,-0.2,-1.5,-0.6
CCN(CC)C(=O)c1ncn2c1C(=O)NC[C@@H]2C,.,-0.2,0.5,-1.2,1.1
CC(C)CC(=O)Nc1ccc(-c2nc3ccccc3c(=O)o2)cc1,-1.6,-0.1,-1.7,-1.0,-1.6
CCNC(=O)Nc1ccc2c(c1)C(=O)N(C)[C@H]1CC[C@@H](CC(=O)NCCN3CCCC3)O[C@@H]1CO2,.,-0.1,0.6,-0.4,5.9
CC1=NN(C(N)=S)C(=O)C1N=Nc1cccc([N+](=O)[O-])c1 (centres undefined),6.8*,-0.1,0.1,-0.1,-1.0
CC(=O)c1csc(Nc2ccccc2Cl)n1,8.7*,0.4,1.3,-0.6,6.9
SMILES,DAX1 inh-1,DAX1 inh-2,hcDAF-12 act,ssDAF12 agonist,hgDAF-12 ag
Cc1ccc(C)c(OCc2ccc(C(=O)Nc3ccc([N+](=O)[O-])cn3)o2)c1,-0.9,-3.6,-3.0,-1.2,-4.5
O=C(c1cc(-c2cccc(Cl)c2)on1)N1CCOCC1,-0.1,0.6,0.9,0.7,11.0*
FC(F)(F)c1nnc2c(Sc3ccccc3)nc3ccccc3n12,0.0,0.5,4.1,-0.4,5.6
CCOC(=O)C1=CCN(S(=O)(=O)c2ccccc2Cl)C1c1ccc(Cl)cc1 (centres undefined),.,-1.3,-2.0,-1.2,-2.1
CN(C)c1cccc(/C=C2\CC3(OC(=O)c4ccco4)CCCN2C3)c1 (centres undefined),.,-1.1,-1.2,-1.6,-0.1
Cc1cccc(C(=O)NCCN(C)C)c1,0.9,-0.3,1.1,-1.2,0.1
Cc1cc(C(=O)OCCCN(C)C2CN(Cc3cn(Cc4ccccc4C(F)(F)F)nn3)S(=O)(=O)C2)no1 (centres undefined),.,-1.1,-1.7,-1.3,0.0
CCOC(=O)c1cccc(NC(=O)CN(C)S(=O)(=O)c2ccco2)c1,.,1.0,-0.9,-1.0,-1.3
CCOc1ccccc1C(=O)N[C@H](C(=O)Nc1nc2c(s1)CCCC2)C(C)C,-0.1,-0.1,2.9,4.1*,5.8
CS(=O)(=O)c1ccc(Cl)c(NC(=O)Cc2c(F)cccc2Cl)c1,-1.1,0.3,5.6*,-0.3,-1.6
CC(=O)NC(=S)Nc1ccccc1F,6.3*,0.3,-1.2,-1.0,-0.8
COc1cc(F)ccc1Oc1cccc2c1S(=O)(=O)N(C1CC1)C[C@@H](COCc1ccccc1)O2,.,-1.4,-2.0,-1.2,-1.1
CC(C)C(=O)Nc1ccc2nn(-c3ccc(F)cc3)nc2c1,-0.5,.,.,.,.
Cc1ccc(OCc2nnc(SCC(=O)Nc3ccc(S(=O)(=O)Nc4cc(C)nc(C)n4)cc3)n2Cc2ccco2)cc1,.,-0.9,-1.7,-1.6,-1.6
C1CC1C(=NN=C(C1CC1)C1CC1)C1CC1,0.6,-0.6,1.2,-1.7,-4.7
CC(=O)N1CCC(C(=O)Nc2ccc3c(c2)CCC3)CC1,3.9,-0.1,0.7,-1.2,-0.8
Cc1ccc(-c2cc3nc(NCCc4ccncc4)n(C)c(=O)c3s2)cc1,.,4.0*,1.4,-0.5,10.1
Cc1nc(NC(=O)CSc2nnc(C3CC3)n2C)sc1C(=O)N(C)C,0.6,1.6,1.7,-0.9,0.9
O=CNc1cc(-c2cccc(F)c2)cn2c(-c3ccc(F)c(Cl)c3)cnc12,.,0.9,-0.5,-0.6,3.9
CC(=O)c1csc(-c2ccccc2)n1,5.4*,0.4,-1.1,-1.5,0.3
CCOC(=O)C1=C(C(=O)OCC)C2N(Cc3ccc(C(F)(F)F)cc3)c3ccccc3[C@@]23C[C@@H](C(=O)OC)N(S(=O)(=O)c2ccccc2C)C3=N1 (some centres undefined),.,1.5,0.6,-0.8,1.1
CC1(C)Cc2c(cnn2-c2ccc(F)cc2)C(NC(=O)C2CCC2)C1 (centres undefined),-0.1,4.3*,0.2,-0.9,-0.9
Cc1oc(-c2ccc(Cl)cc2)cc1C(=O)O,5.5*,0.5,1.3,-0.3,3.4
Cc1[nH]c2ccccc2c1-c1csc(NC(=O)CSCCO)n1,5.5*,1.4,-0.9,-1.0,0.0
COc1cccc(-c2noc(-c3ccoc3C)n2)c1,2.5,3.2,2.1,0.5,12.3*
